These results are taken from PubChem BioAssay (NCI).

This is part of a sample that, as a whole, favours compounds with a hit. Of some 83,000 tested, about 20% had one in any assay.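 Interpretation: 100, growth as untreated; towards 0, rising growth inhibition; 0, no net growth; 0 to -100, cell death. Compounds scoring below 10 were considered active.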 A number with no mark means an inactive call. Activity calls are given as the source filed them.

For the experiment, the system named is HOP-62 NSCLC. Description: NCI-60 one-dose screen, 48 h (100 = growth as untreated, 0 = no growth, -100 = all killed). The settings on record: 10 µM unless noted.
Consider `O=C(Nc1cccc2ccccc12)c1cc2ccccc2cc1O`, for which the growth is 12.5%.
The figure for `COc1cc2c(O)n(CCCN3CCOCC3)c3c4cnc5cccc(c(=O)c3c2cc1OC)c54` is 14.5%; for `C#CCNC(=O)CC[C@@H](C)[C@H]1CC[C@H]2[C@@H]3CC[C@@H]4CC(=O)CC[C@]4(C)[C@H]3CC[C@]12C` it is -56.3% [100 µM] (active).
The figure for `COc1ccc(NC(=O)Nc2ccc(-c3cccnc3)cc2N2CCC(CO)CC2)cc1` is 54%; for `CC1(C(=O)O)CCC(N)(C(=O)O)C1(C)C` (configuration not stated) it is 99.5%.
The result for `COc1ncc(-c2ccc3nccc(C#CCCCCC(=O)NO)c3c2)cc1NS(=O)(=O)c1ccc(F)cc1F` reads 4.48% (active); that for `O=C(O)CC1CCCCC1c1ccccc1` (configuration not stated), 112%.
Turning to `CC(C)=CC/C=C(/C)[C@H]1CC[C@]2(C)[C@@H]1CC[C@@H]1[C@@]3(C)CCC(=O)NC(C)(C)[C@@H]3CC[C@]12C`, the growth is 14.3% [100 µM].
The result for `Cc1nc(Cl)c2c(n1)N(C)c1ccc(Cl)cc1C(C)C2` (configuration not stated) reads 90.4%; that for `Cc1ccc(N)c(O)c1`, 91.7%.
`Nc1ccc(Cl)c([N+](=O)[O-])c1`: the growth is 101%.
On to `O=[N+]([O-])c1cccc(N=NNc2cccc([N+](=O)[O-])c2)c1`, for which the growth is 110%.
The result for `C=C(C)[C@@H]1CC[C@]2(C)[C@H](CC[C@@H]3[C@@H]([C@@](C)(O)CCC=C(C)C)CC[C@]32C)[C@@]1(C)CCC(=O)N1CCN(C)CC1` reads -93% [100 µM] (active); that for `Cn1cc(-c2noc(C(=O)c3cn(C)c4ncc(Br)cc34)n2)c2ccccc21`, 102%.
The result for `COc1cc(NCc2ccccc2O)c2ncccc2c1` reads 83.5%; that for `Cc1ccc(C2=C/C(=C/c3ccc(Br)cc3)C(=O)N2CCc2ccc(S(N)(=O)=O)cc2)cc1`, 96.1%.
The result for `Nc1nc(Nc2ccccc2)c2ncn(Cc3ccc4c(c3)OCO4)c2n1` reads 40.8%; that for `O=C(CCCSc1nc(-c2ccccc2)cc(-c2ccccc2)n1)NO`, -8.18% (active).
`FC(F)(F)c1ccc2c(c1)Sc1ccccc1N2`: the growth is 97%.
The figure for `O=C1NC(=O)C(Cc2ccccc2)(Cc2ccccc2)N1` is 84.9%.
With `C=C(C)[C@@H]1CC[C@]2(C(=O)N3CCN(C)CC3)CC[C@]3(C)[C@H](CC[C@@H]4[C@@]5(C)C/C(=C/c6ccncc6)[C@H](O)C(C)(C)[C@@H]5CC[C@]43C)[C@@H]12`, the growth was -38.6% [100 µM] (active).
The result for `C[C@@H](NC(=O)[C@@H](CC(=O)N1CCC(N2CCCCC2)CC1)N1C(=O)[C@@H](N2C(=O)OC[C@@H]2c2ccccc2)[C@H]1/C=C/c1cccc(Cl)c1)c1ccccc1` reads 87.6%; that for `N#C/C(=C(/O)CCCO)c1nc2ccccc2c(=O)[nH]1`, 99%.
The figure for `Cn1cc(-c2nnc(-c3cn(C)c4ncc(Br)cc34)s2)c2cc(Br)ccc21` is 93.1%; for `CC1(C)CC[C@]2(C(=O)OC(=O)[C@]34CCC(C)(C)C[C@@H]3C3=CC[C@@H]5[C@@]6(C)CCC(=O)C(C)(C)[C@@H]6CC[C@@]5(C)[C@]3(C)CC4)CC[C@]3(C)C(=CC[C@@H]4[C@@]5(C)CCC(=O)C(C)(C)[C@@H]5CC[C@]43C)[C@H]2C1` it is 74.7% [100 µM]; for `Cn1cc(-c2noc(-c3cn(C)c4ncc(Br)cc34)n2)c2cc(Cl)ccc21` it is 50.5%.
The result for `CCc1cccc(Cl)c1` reads 103%; that for `c1cc2ccc3cc2cc1CNCCN1CCNCc2ccc4ccc(cc4c2)CNCCN(CCNC3)CCNCc2ccc3ccc(cc3c2)CNCC1`, 60.3%; that for `COc1ccc(-c2cc(-c3ccccc3)nc(NCCNc3ccnc4cc(Cl)ccc34)n2)cc1`, -83.8% (active).
Take `O=C(N/N=C\c1cc(Cl)ccc1O)N/N=C/c1cc(Cl)ccc1O`: the growth was 54%.
The result for `O=C1Nc2ccccc2/C1=C/C(=O)c1ccc(N2CCCCC2)cc1` reads 102%; that for `O=c1c2c3c(sc2n2cnnc2n1Cc1ccccc1)CCCC3`, 119%; that for `Cn1c(=O)c(C#N)c(-c2ccco2)n2c(S(=O)(=O)Cc3ccccc3)nnc12`, 104%.
The result for `CCCCCn1sc(=O)n(Cc2ccc(CNC(=O)OCc3ccc4cccc(O)c4n3)cc2)c1=O` reads -0.186% (active); that for `O=C(N/N=C/c1ccc([N+](=O)[O-])cc1)c1ccc(Br)o1`, 119%; that for `C=C(C)[C@@H]1CC[C@]2(COCCC#N)CC[C@]3(C)[C@H](CC[C@@H]4[C@@](C)(CCCNCCC#N)[C@H](C(=C)C)CC[C@]43C)[C@@H]12`, 77.8% [100 µM].
The result for `C=C(C)[C@@H]1CC[C@]2(C(=O)OC)CC[C@]3(C)[C@H](CC[C@@H]4[C@@]5(C)CC/C(=N\OCCC(=NCCC#N)NOCCC#N)C(C)(C)[C@@H]5CC[C@]43C)[C@@H]12` reads 32.5% [100 µM].
